Only some compounds are listed: those with a hit (about 13% of all), similar ones and a draw of the others.
HCV inhibitor: qHTS Assay for Inhibitors of Hepatitis C Virus (HCV); Huh7.5.1 HCVcc-Cre infection, luciferase reporter, 44 h; Potency, µM (titrated, usually from 41.8 µM), inactives show at the top dose activity change, negative = inhibition, usual class: inhibitors; 340,000 compounds, 3.4% hits; AID 651820, 2012; also: potency is read from the fitted curve at half-maximal effect
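Infectious HCV cell culture screen: compound-treated cells (1,000/well, pre-plated 4 h) are infected with HCVcc-Cre at roughly 0.5 moi and grown 44 h. Infection is quantified by luciferase signal after 15 min substrate incubation at room temperature.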
Pf growth 48h: Primary qHTS for delayed death inhibitors of the malarial parasite plastid, 48 hour incubation | Potency, µM (top dose mostly 28.7 µM), inactives show at the top dose activity change, negative = inhibition, actives largely listed as inhibitors | 310,000 compounds, 5.9% hits | P. falciparum luciferase growth in erythrocytes, 48 h; also: potency is read from the fitted curve at half-maximal effect
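Growth was read as firefly luciferase luminescence after a 48 h, 37 C, 5% CO2 exposure of compounds to reporter-bearing P. falciparum cultures (0.1% parasitemia, 2% hematocrit final) in Albumax-supplemented RPMI 1640.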
HCMV inh: qHTS Assay for inhibitors of the human cytomegalovirus (HCMV); activity change, negative = inhibition, % at 57.5 µM; 410,000 compounds, 4.5% hits; AID 1259415, 2018; HFF cells, HCMV-luciferase reporter, 72 h; hits give low values; in the data active = activity change below about -60%; inconclusive = no clear call, values can overlap the other calls; inactive = above about -39%
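Cell-based, HFFs, 1000 cells/well, 16 h 37C; cpds in DMSO + HCMV-luc, MOI 1 PFU/cell; 72 h 37C; OneGlo luminescence after 5 min RT; norm. to buffer vs Salinomycin 10uM.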
Pf growth 96h: Primary qHTS for delayed death inhibitors of the malarial parasite plastid, 96 hour incubation; 320,000 compounds, 6.9% hits; AID 504834, 2011; P. falciparum luciferase reporter growth, 96 h; Potency, µM (series often up to 28.7 µM), inactives show at the top dose activity change, negative = inhibition, most hits filed as inhibitors; also: potency is read from the fitted curve at half-maximal effect
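Parasite growth measured via integrated firefly luciferase reporter in P. falciparum. Infected erythrocytes at 2% hematocrit, 0.05% parasitemia final were treated 96 hours at 37 C under 5% CO2, and luminescence was read.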
* = called active by the depositor; ? = inconclusive; . = no result shown; + = active, no number; [ ] = remark or other dose. Unless noted, calls follow the shape of the dose curve; as a rule, active = well fitted inhibition curve with a large enough effect; inconclusive = small, poorly fitted or top-dose-only effect, or another doubt; inactive = no such curve, though single readings can be large or run the other way. % is scaled to controls: 0 for no effect and ±100 for the full control effect.

SMILES	HCV inhibitor	Pf growth 48h	HCMV inh	Pf growth 96h
Cc1cc(O)c(C(c2ccccc2)N2CCC(C)CC2)c(=O)n1Cc1ccco1 (stereo unspecified)	.	.	5	.
CSc1nc(C)c(C(=O)C[n+]2ccccc2C)cc1C#N	?	15µM*	?	?
Cc1cc(C)cc(N2C(=O)CSC23C(=O)N(CC(=O)Nc2ccc(F)cc2F)c2ccccc23)c1 (stereo unspecified)	.	.	-1	.
Cc1cccc(CSc2cn(CC(=O)N3CCCCC3)c3ccccc23)c1	.	.	70	.
Cc1ccc(C(NC(=O)C2CCN(Cc3ccc(Cl)c(Cl)c3)CC2)c2ccccn2)cc1 (stereo unspecified)	.	.	6	.
CN(C)c1nc(OCCOC(=O)c2ccccc2)nc(N(C)C)n1	25µM*	-12%	-19	.
O=C(CN1CCN(c2ccccc2O)CC1)Nc1ccc(S(=O)(=O)N2CCCCCC2)cc1	?	?	-25	10µM*
O=C(COc1ccc2ccccc2c1CN1CCOCC1)N1CCc2ccccc21	-16%	.	1	10µM*
CCCCC(=O)Nc1ccc2c(c1)nc(CCN1CCN(c3ccccn3)CC1)n2C	-6%	23%	-81*	-25%
COc1ccc(NC(=O)CSc2nnc(-c3ccc(F)cc3)o2)cn1	-17%	179%	30	67%
[O-][N+]1=c2ccc(Nc3ccccc3)cc2=NC12CCCCC2	?	9.3µM*	?	.
NC(=O)c1cc2ccc(O)cc2oc1=Nc1ccccc1	13%	59%	-82*	21%
Cn1c(CCN2CCN(c3ccccn3)CC2)nc2cc(NS(=O)(=O)c3ccccc3)ccc21	10µM*	?	+	?
COc1cc(OC)cc(-c2nnc(SCC(=O)N(Cc3ccccc3)C(C)(C)C)o2)c1	-29%	?	-71*	333%
CCN1CCN(Cc2cc(=O)oc3ccc(C)cc23)CC1	-11%	2%	11	24%
CCN(CC)C(=O)CSc1nnc(-c2cc(OC)cc(OC)c2)o1	?	5%	-13	.
O=C(NCC1CCCN(Cc2ccccc2F)C1)c1cccc(C(F)(F)F)c1 (stereo unspecified)	11µM*	-5%	?	12µM*
CCCCCCCCN1C(=O)[C@@H](CC(=O)NCCC(C)C)C[C@@]2(C(=O)OC)C1=C[C@H](C1CCCC1)O[C@@H]2C	.	.	31	.
O=c1[nH]c2cccc(Cl)c2c2ccccc12	.	.	-14	.
Cc1c(C(=O)NCc2ccccc2C(F)(F)F)sc(=O)n1Cc1ccc2ccccc2c1	.	.	-71*	.
COc1ccc(Cl)cc1NC(=O)Cn1c(=O)n(Cc2ccco2)c(=O)c2cccnc21	.	.	-20	.
CCC(CC)C(C(=O)NCc1ccccc1)N1CCN(C(=O)C2CCCO2)CC1 (stereo unspecified)	.	.	44	.
Cc1ccc(NC(=S)N/N=C2/CCCCc3ccccc32)cc1	-22%	?	22	12µM*
C[C@H](c1ccccc1)N1C[C@H](COCc2ccccc2)Oc2cc(N3CCC[C@H]3CO)ccc2S1(=O)=O	.	.	-64*	.
CCCOc1ccc(CNC(=O)CCCn2nc(C)c3sc4ccccc4c3c2=O)cc1	.	.	-8	.
SMILES	HCV inhibitor	Pf growth 48h	HCMV inh	Pf growth 96h
Cc1cc2ncn(/N=C/c3cccnc3)c2cc1C	?	15µM*	24	?
CN(c1cccc(NC(=O)c2ccc(Cl)c(S(=O)(=O)Nc3ccccc3)c2)c1)S(C)(=O)=O	10µM*	-18%	2	-16%
Cc1ccc2c(=O)cc(C(=O)Nc3ccc(S(=O)(=O)N4CCCCC4)cc3)oc2c1	.	.	25	.
CSc1ccc(S(=O)(=O)N2CCC(C(=O)NCc3ccccn3)CC2)cc1	-11%	-7%	3	12µM*
CCOC(=O)Cn1c(=O)cc(C)c2c(C)nn(-c3cccc(F)c3)c21	.	.	3	.
Fc1ccccc1N1CCN(c2ncnc3[nH]ncc23)CC1	16µM*	9%	?	?
Cc1ccc(S(=O)(=O)N(C)C)cc1NC(=O)CN1CCN(Cc2ccccc2)CC1	26%	3%	-18	-15%
O=C(Cc1csc(NC(=O)Nc2ccc(Cl)cc2)n1)NC1CCCC1	7.1µM*	?	?	?
C[C@H]1[C@@H](NS(=O)(=O)c2ccc(-c3ccccc3)cc2)CC[C@@]23CCCN2C(=O)CCC[C@@H]13	.	.	10	.
C=CCNC(=O)Nc1ccc(F)c(Cl)c1	-5%	0%	-94*	-13%
CCCn1cc(SCC(=O)NCc2ccc3c(c2)OCO3)c2ccccc21	?	0%	-1	-1%
Cc1ccccc1Cn1c(=O)n(Cc2ccc(Cl)cc2)c(=O)c2cccnc21	.	.	-2	.
Cc1ccc(S(=O)(=O)Nc2ccc(N(C)C)cc2)cc1	-4%	-12%	-24	25%
Cc1ccc(NC(=O)CCC(=O)N2Cc3ccccc3Oc3ncccc32)c(C)c1	.	.	5	.
CC(=O)c1ccc(NC(=O)C(C)Oc2ccc(N(C)S(=O)(=O)c3ccc(C)cc3)cc2)cc1 (stereo unspecified)	13µM*	15µM*	-11	13µM*
COC(=O)C1=C(c2ccc(C(C)=O)cc2)C[C@@H]2CC[C@H]1N2C(=O)NCc1ccc2c(c1)OCO2	8%	12µM*	-9	3.3µM*
CC(=O)NC1CCCc2c1cnn2-c1ccc(C(C)(C)C)cc1 (stereo unspecified)	10µM*	?	-28	?
Cc1cccn2c(=O)c3cc(C(N)=S)c(=N)n(CCCN4CCOCC4)c3nc12	?	?	-64*	?
CCc1ccc(S(=O)(=O)Nc2cc3c(cc2C)n(C)c(=O)c(=O)n3C)cc1	.	.	6	.
O=C(Cn1nc(-c2ccccc2Cl)ccc1=O)Nc1ccc(Br)cc1	9%	2%	-23	?
O=C(c1ccccc1)N1CC(=O)N2[C@H](CO)[C@@H](c3ccc(Br)cc3)[C@@H]2C1	.	.	-28	.
COc1ccc(-c2nc3c(C#N)c[nH]n3c2NC2CCCC2)c(OC)c1	.	.	-6	.
Cc1cc(C)c2oc(=O)cc(CN3CCC(C)CC3)c2c1	-10%	10µM*	16	?
N[C@@H]1CC[C@@]23CCCN2C(=O)CCC[C@H]3[C@H]1Cc1ccccc1	.	.	-2	.
CCOc1ccc(NC(=O)CSc2nc3ccccc3c(=O)n2CCC(=O)NC2CCCCC2)cc1	.	.	0	.
COC(=O)c1sccc1NC(=O)Nc1ccccc1F	17%	60%	9	9.3µM*
COc1cccc(CNC(=O)C2=C(C)C(=O)OC23CCN(C(C)=O)CC3)c1OC	.	.	0	.
CCOc1ccccc1N=Nc1c(C)[nH]n(C(N)=S)c1=O	10µM*	0%	-85*	?
